Experimental data as given in PubChem BioAssay AID504332 (National Center for Advancing Translational Sciences (NCATS), 2011).
Screen size: about 350,000 compounds; about 31,000 (8.9%) were called active. About 15% were inconclusive and are not listed. Calls follow the shape of the dose curve; as a rule, active = well fitted inhibition curve with a large enough effect; inconclusive = small, poorly fitted or top-dose-only effect; inactive = no such curve, though single readings can be large or run the other way. The entries come from a sample that favours actives as a whole.

Molecular target: Histone-lysine N-methyltransferase EHMT2 (Homo sapiens) (UniProt Q96KQ7)
Sequence (Q96KQ7 913-1193 limits assumed): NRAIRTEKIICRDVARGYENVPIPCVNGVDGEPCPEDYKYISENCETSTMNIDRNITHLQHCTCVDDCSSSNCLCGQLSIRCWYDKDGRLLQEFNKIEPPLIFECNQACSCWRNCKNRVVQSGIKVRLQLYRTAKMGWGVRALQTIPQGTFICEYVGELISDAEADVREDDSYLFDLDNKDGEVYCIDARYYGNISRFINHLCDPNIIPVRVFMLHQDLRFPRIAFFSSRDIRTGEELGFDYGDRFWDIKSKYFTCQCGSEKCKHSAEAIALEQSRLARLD
Assay: qHTS Assay for Inhibitors of Histone Lysine Methyltransferase G9a; also: nearly all actives have a fitted effect of over 75% in size
Settings: G9a H3K9 monomethylation, AlphaScreen, 2 h; series mostly up to 59 µM
Outline: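 Using a bead-based AlphaScreen, monomethylated H3K9 product from 2 h room-temperature reactions (G9a 20 nM, peptide 500 nM, SAM 20 uM) was detected with 0.5 ug/mL rabbit anti-H3K9me1 antibody.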
% is scaled to controls: 0 for no effect and ±100 for the full control effect; potency is read from the fitted curve at half-maximal effect.

Potency, inactive:
COc1cccc(OCC(O)CN2CCN(CCO)CC2)c1 (centres undefined)
Cc1ccc(CNC(=O)C(=O)c2cn(CC(=O)N3CCCC3)c3ccccc23)cc1
CCC(=O)N1CCc2cc(S(=O)(=O)NC(CC(C)C)C(=O)NCCc3cccc(C)c3)ccc21 (centres undefined)
COc1ccc(CCC(=O)NCc2ccc3c(c2)CCN3C(=O)c2ccc(F)cc2)cc1
CCc1nn(CC(=O)N2CCN(c3ccc(Cl)cc3)CC2)c(=O)c2cc3occc3n12
CCCC12CN3CC(C)(CN(C1)C3c1ccccc1Cl)C2=O (centres undefined)
N#Cc1cccc(CN2CCC(=O)N(CCO)CC2)c1
Cc1ccc(-c2csc(NC(=O)c3cnccn3)n2)cc1C
COC(=O)C1=C(C)N(C)C(=O)NC1c1ccc([N+](=O)[O-])o1 (centres undefined)
CCOc1cccc(CC(=O)N2CCc3c([nH]c4ccccc34)C2c2ccc(F)cc2)c1OCC (centres undefined)
Cc1[nH]c2ccccc2c1C(c1ccccc1)c1cccs1 (centres undefined)
CCc1noc(C)c1C(=O)Nc1nc(-c2ccccc2)cs1
Cc1cc(C)cc(NC(=O)CCS(=O)(=O)c2cc3c4c(c2)CCN4C(=O)CC3)c1
COc1ccc(Cn2ccc3nc(C)c(C(=O)Nc4ccc(C)c(F)c4)cc3c2=O)cc1
O=C1OC(/C=C/c2ccccc2)=NC/1=C/c1ccco1
CCOC(=O)c1cccc(NS(=O)(=O)c2cc(-c3cnc(C)o3)ccc2OC)c1
COc1ccccc1NC(=O)C1=C(C)NC(=O)NC1c1ccc(C)s1 (centres undefined)
Cc1ccc(CCNC(=O)c2ccc(CS(=O)(=O)Cc3cccc(C)c3)o2)cc1
Cn1c(=O)c2c(nc(SCC(=O)Nc3ccc(F)cc3)n2Cc2ccccc2)n(C)c1=O
O=C(CCOc1ccccc1)N(Cc1cccnc1)c1nc2ccc(Cl)cc2s1
Cc1ccc(C)c(Cn2c(=O)n(CCC(=O)NCc3ccc4c(c3)OCO4)c(=O)c3sccc32)c1
COc1ccc(OC)c(CCNC(=O)c2nn(C)c3c2CS(=O)(=O)c2ccccc2-3)c1
Cc1ccc(-c2csc(NC3OC(=O)c4ccccc43)n2)cc1 (centres undefined)
Cc1cccc(Cn2c(SCc3ccc(C(=O)N4CCC(C)CC4)cc3)nc3ccncc32)c1
Cc1sc2nc(SCCO)n(-c3ccccc3)c(=O)c2c1C
CCOc1ccccc1NC(=S)N1CCN(c2cccc(C)c2C)CC1
Cc1nc([N+](=O)[O-])cn1CC(=O)Nc1ccc2c(c1)OCO2
Cc1cc(C)c(S(=O)(=O)N(C)CC(=O)NCC2CCCO2)c(C)c1 (centres undefined)
O=C(CSc1nc2nccnc2c(=O)n1CCc1c[nH]c2ccccc12)Nc1ccccc1F
COC(=O)c1ccc(OC)c(Cn2c(=O)n(Cc3ccccc3)c(=O)c3c2c2cc(OC)ccc2n3C)c1
COc1ccccc1-c1noc(-c2ccc(NCc3ccccc3)c([N+](=O)[O-])c2)n1
O=S(=O)(ON(c1ccccc1)S(=O)(=O)c1ccccc1)c1ccccc1
CC(C)NC(=O)c1nn(-c2ccccc2F)nc1CO
Cn1c(=O)nc2n(-c3ccc(Br)cc3)c3cccc(Cl)c3cc-2c1=O
COCCn1c(CCC(=O)Nc2cc(C)ccc2C)nc2cccnc21
Cc1nc(Nc2ccc3c(c2)OCCO3)c2nnn(Cc3ccccc3Cl)c2n1
Cc1ccc(OCC(=O)OCc2cc(=O)n3nc(C4CC4)sc3n2)cc1
Cc1ccc(C(C)C)c(OCCSc2nc3ccccc3n2CC(=O)O)c1
Cc1cccn2c(=O)c3cc(C(=O)NC(C)c4ccccc4)c(=N)n(CCCO)c3nc12 (centres undefined)
CCCCN1C(=O)/C(=C/C=C2/C=Cc3ccccc3N2CC)SC1=S
CCOC(=O)c1cc2c(=O)n3ccccc3nc2n(CC2CCCO2)c1=NC(=O)c1ccccc1Br (centres undefined)
COc1ccc(OC)c2[nH]c(=O)c(CCNC(=O)C(C)(C)C)cc12
COc1ccc(-n2nc3c(c2NC(=O)c2ccc(N4C(=O)CCC4=O)cc2)CSC3)cc1
Cc1cccc(C(=O)NCCCN2CCCC2=O)c1
N/C(=N\OC(=O)/C=C/c1ccccc1)c1ccc(Br)cc1
COc1ccccc1C(=O)OCc1cc(=O)n2nc(-c3cccs3)sc2n1
O=C(CSc1nncs1)NC1CCCc2ccccc21 (centres undefined)
Cc1ccc(S(=O)(=O)N2CCN(C(=O)CCC(=O)NC3CCCc4ccccc43)CC2)cc1 (centres undefined)
Cc1nc2nc(SCC(=O)Nc3cccc(F)c3)[nH]c2cc1Br
COc1cccc2[nH]c(C(=O)NCCc3ccccc3)cc12
CCNC(=O)c1cnn(-c2ccccc2)c1-c1ccccc1
COc1ccccc1NC(=O)c1oc2ccccc2c1NC(=O)COc1ccccc1OC
COC(=O)C1=C(O)/C(=C/c2ccc(OCC(=O)Nc3ccccc3)cc2)N=C1C
COc1cc(/C=N/NC(=O)CNC(=O)c2ccncc2)ccc1OC(C)=O
Cc1ccc(N2CCN(/N=C/c3cccs3)CC2)cc1
CC(C)(C)OC(=O)N1CCC(c2c(C(=O)N3CCN(c4cccc(Cl)c4)CC3)cnn2-c2cccc(Cl)c2)CC1
Cn1c(SCC(=O)NC2CCCCC2)nnc1-c1ccc(N)cc1
CCc1ccc(N(CC(=O)NCc2cccnc2)S(=O)(=O)c2ccccc2)cc1
Cc1onc(-c2c(F)cccc2Cl)c1C(=O)N(C)CC(=O)Nc1cccc(F)c1
CN(C)CCCNC(=S)NCc1ccc(Cl)cc1
Cc1cc(C)c(C#N)c(SCc2[nH]nc3c2C(c2ccccc2)C(C#N)=C(N)O3)n1 (centres undefined)
CCOC(=O)C1CCN(C(=O)CSc2c3c(nc4ccc(Cl)cc24)CCCC3)CC1
Cc1nnc(SCC(=O)NCc2ccccc2)s1
CCn1c(NC(=O)c2ccccc2)c(-c2cccs2)c(=O)c2ccccc21
CC(=O)c1ccc2c(c1)c1ccccc1n2CC(C)C
CCN(CC)C(=O)CSc1nc2ccsc2c(=O)n1Cc1ccccc1Cl
CCN(CC)CCCNC(=O)c1c(O)c2cc(F)cc3c2n(c1=O)C(C)CC3 (centres undefined)

Potency, active:
Cc1ccc2[nH]cc(CCCN3C(=O)c4ccccc4C3=O)c2c1 44.7 µM
CCN1CCN(CC(=O)Nc2sc3c(c2C#N)CCC3)CC1 70.8 µM
Cc1c(CC(=O)N2CCN(C(=O)C3COc4ccccc4O3)CC2)c(=O)oc2c(O)c(O)ccc12 (centres undefined) 12.6 µM
S=C(Cc1ccc(Cl)cc1)N1CCOCC1 14.1 µM
CCOC(=O)c1cnc2c(C)cc(C)cc2c1Nc1ccc(N2CCOCC2)cc1 10 µM
O=C(CSc1nccn1-c1ccc(F)cc1)Nc1cccc2ccccc12 14.1 µM
Clc1ccc(CN2CCCCCC2)cc1Cl 22.4 µM
Cc1cc(-c2csc(N)n2)c(C)n1-c1ccccc1 11.2 µM
O=C(NC(Cc1c[nH]c2ccccc12)C(=O)O)/C(=C/c1ccco1)NC(=O)c1ccccc1 (centres undefined) 28.2 µM
CCCCn1c(N)c(N(CC(C)C)C(=O)C2CSC3(C)CCC(=O)N23)c(=O)[nH]c1=O (centres undefined) 50.1 µM
C=CCn1c(-c2ccc3[nH]c(C)c(C)c3c2)n[nH]c1=S 1 µM
CCN(CC)CCN(C(=O)c1cc(Cl)sc1Cl)c1nc2cc3c(cc2s1)OCO3 50.1 µM
CCOC(=O)c1c(NC(=O)c2cc(-c3ccc(Cl)cc3)on2)sc2c1CCCC2 6.31 µM
COc1ccc(OC)c(-n2c(-c3ccn[nH]3)n[nH]c2=S)c1 14.1 µM
Fc1ccc(Nc2nnns2)cc1 10 µM
Cc1cccc2nc(-c3ccc(Cl)s3)c(Nc3ccc4c(c3)OCCO4)n12 10 µM
Cc1ccc(-c2csc(N3CCN(c4cc5c(cc4Cl)nc(-c4ccncc4)n5CCOCCO)CC3)n2)cc1 50.1 µM
S=C(NNC(=S)NC1CC2C=CC1C2)NC1CC2C=CC1C2 (centres undefined) 2 µM
COc1cccc(CN2CCNC(=O)C2CC(=O)N(C)CCc2ccccn2)c1 (centres undefined) 44.7 µM
C/C(=N\NS(=O)(=O)c1cccc([N+](=O)[O-])c1)c1cc2ccccc2o1 12.6 µM

activity, negative = inhibition, inactive:
Cc1ccnc(NC(=O)C(C)N2C(=O)c3ccccc3C2=O)c1 (centres undefined) 10.7% [at 102 µM]
Nc1nc(SCCOc2ccccc2)n[nH]1 1.72% [at 12.7 µM]
CCOc1ccc(C(=O)CCC(=O)Nc2ccncc2)cc1 -14% [at 12.7 µM]
CC1(c2ccccc2)NC(=O)N(CC(=O)Nc2cc(Cl)ccc2N2CCOCC2)C1=O (centres undefined) 22.3% [at 0.501 µM]
Cc1ccc(-c2cnc(C3CC3)o2)cc1S(=O)(=O)Nc1cccc(C)c1C -9.84% [at 12.7 µM]
COc1ccc(OCc2cn3c(C)cc(C)nc3n2)cc1 2.35% [at 102 µM]
COc1ccc(-c2cc(C(=O)N(C)Cc3ccccc3)c3ccccc3n2)cc1 18.4% [at 102 µM]
COc1cccc(C2=CC(=O)C[C@H](c3ccc(F)cc3)C2)c1OC -9.38% [at 0.501 µM]
COc1ccc(Cc2nnc(NC(=O)c3ccc(OC)cc3OC)s2)cc1 -7.06% [at 0.501 µM]
Cc1ccc(OCC(=O)Nc2ccc(S(=O)(=O)Nc3ccccn3)cc2)cc1 -2.38% [at 102 µM]
Cc1ccc(S(=O)(=O)N2CCCCC2)cc1NC(=O)[C@@H]1CCCN1C(=O)c1cccs1 -7.65% [at 12.7 µM]
Cc1ccc(NC(=O)C(c2ccccc2)N2CCN(C(=O)c3ccco3)CC2)cc1 (centres undefined) -37.3% [at 12.7 µM]
